# Laboratory results as given in PubChem BioAssay (EPA / NIEHS).
# The source made the active and inactive calls. Rule for the calls: active = hit-call score of the fitted dose curve at least 0.9, where 1 is the maximum; inactive = score below 0.9.
# Read-out: Cytochrome P450 (CYP24A1), CYP24A1 (gene 1591)
# Assay: LTEA_HepaRG_CYP24A1: Life Technologies and Expression Analysis (LTEA) Assay for Cytochrome P450 (CYP24A1) using HepaRG (AID 2283478)
# Conditions: mRNA level, 48 h; actives raise or lower the signal
# Description: LTEA_HepaRG is a cell based, multiplexed-readout assay that uses HepaRG, a human liver cell line, with measurements taken at 48 hours after chemical dosing on a 96-well plate.LTEA_HepaRG_CYP24A1 is one of 102 assay component(s) measured in the LTEA HepaRG cell culture assay. It is a marker of NR mediated metabolism.Data from the assay component LTEA_HepaRG_CYP24A1 was analyzed into 1 endpoint. This assay endpoint, LTEA_HepaRG_CYP24A1, was analyzed with bidirectional fitting relative to DMSO as the negative control and baseline of activity. Using a type of inducible reporter, measures of mRNA induction for gain or loss-of-signal activity can be used to understand regulation of transcription factor activity. To generalize the intended target to other relatable targets, this assay endpoint is annotated to the cyp intended target family, where the subfamily is xenobiotic metabolism.
# A total of 1060 chemcials from the ToxCast library were tested in eight-point concentration-response experiments. Cell culture and cytotoxicity assays were conducted at Thermo Fisher Scientific's Custom Services facility (Madison, WI). A single lot of human HepaRG cells (Thermo Fisher Scientific, Frederick, MD) was used for the cell culture experiments. 96-well format collagen type I coated plates of human HepaRG cells were prepared using established methods. Briefly, cryopreserved HepaRG cells were thawed, plated at a density of approximately 100,000 cells/well in HepaRG Thaw, Plate, and General Purpose media (HPRG770, Thermo Fisher Scientific), and incubated for 48 hours. 0.5% DMSO was selected as vehicle control to balance the requisite need of DMSO in HepaRG cultures to maintain differentiation (for example, baseline metabolism, proportions of hepatocytes vs. cholangiocytes), while enabling further hepatic receptor pathway activation (for example, PXR and CAR) in response to chemical exposure. 48 hours after plating, the culture medium was replaced with HepaRG Serum-Free Incudtion Media. Cells were exposed to each test chemical in duplicate and maintained in CO2 incubators for another 48 hours. Chemical plates were thawed to room temperature and 200x concentrations of treatment groups were prepared. 8-point conentration-reponse curves were made with the highest exposure at 100 uM, followed by half-log dilutions, all in 0.5% DMSO. Each test plate contained variouse controls, induction positive controls (1mM phenobarbital), cytotoxicity positive controls ([…] aflatoxin B1), vehicle controls (0.5% DMSO), and total lysis controls (0.5% DMSO). Cell morphology images were taken using an Essen IncuCyte FLR automated microscope, with six 96-well plates imaged in about 24 minutes. Images were captured and exported and JPEG files. Spent culture media was transfered to black-well plates for the LDH assay, and remaining media was sorted at -80 C for later use. Cells were treated with RLT buffer and frozen until shipped for gene expression analysis. Total RNA was isolated from the cell suspension in 75 uL of Buffer RLT (Qiagen, Germantown, MD 20874) by Quintiles/Expression Analysis (Durham, NC) using a custom isolation procedure. Total RNA from each plate well was transferred to a preamplification plate. Fluidigm's 96.96 Dynamic ArrayTM (Fluidigm, Amsterdam, the Netherlands) technology was used for gene expression analyses by quantitative reverse transcription polymerase chain reaction (qRT-PCR, performed by Quintiles/Expression Analysis, Durham, NC)89. Standard TaqManTM Assays (Applied Biosystems/ThermoFisher Scientific, Foster City, CA) were used to assess the expression of 93 genes selected based on their selectivity and sensitivity to important hepatic receptors known to be modulated by environmental chemicals; importance in human hepatocyte functionality; and hepatotoxicity. […]
Compound,outcome,AC50
O=C(CCCN1CCC(O)(c2ccc(Cl)cc2)CC1)c1ccc(F)cc1,inactive,
CCCCCCCCCCCCOS(=O)(=O)O,inactive,
CN(Cc1cnc2nc(N)nc(N)c2n1)c1ccc(C(=O)N[C@@H](CCC(=O)O)C(=O)O)cc1,inactive,
CCCCC(CC)C(=O)O (configuration not stated),inactive,
CCCCC=O,inactive,
O=C1NS(=O)(=O)c2ccccc21,inactive,
CC(=O)Nc1ccc(O)cc1,inactive,
Cc1[nH]nc2c1N=C(c1ccccc1Cl)c1cc([N+](=O)[O-])ccc1N2,,4.02 µM (active)
N=C(N)c1ccc(OCCCCCOc2ccc(C(=N)N)cc2)cc1,inactive,
CCC(C)c1ccccc1O (configuration not stated),inactive,
OCC(CO)(CBr)CBr,inactive,
CCCCCCCCCCCCCCC,inactive,
